Compound activity deposited in PubChem by several laboratories.
Shown are actives, neighbours in structure and some others; about 27% of the full set was active somewhere.
Cav3 T inh: blocks human Cav3.2 T-type calcium channel | O95180 | Cav3.2-expressing cells, Fluo-4 calcium fluorescence FDSS; active compounds read low | B-score at 10 µM | 4% of 100,000 active | AID 449739;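 active means single-dose well whose peak fluorescence ratio is a statistical outlier from its plate by either plate-standardised score or position-corrected B-score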
Target sequence (O95180 whole entry, looked up): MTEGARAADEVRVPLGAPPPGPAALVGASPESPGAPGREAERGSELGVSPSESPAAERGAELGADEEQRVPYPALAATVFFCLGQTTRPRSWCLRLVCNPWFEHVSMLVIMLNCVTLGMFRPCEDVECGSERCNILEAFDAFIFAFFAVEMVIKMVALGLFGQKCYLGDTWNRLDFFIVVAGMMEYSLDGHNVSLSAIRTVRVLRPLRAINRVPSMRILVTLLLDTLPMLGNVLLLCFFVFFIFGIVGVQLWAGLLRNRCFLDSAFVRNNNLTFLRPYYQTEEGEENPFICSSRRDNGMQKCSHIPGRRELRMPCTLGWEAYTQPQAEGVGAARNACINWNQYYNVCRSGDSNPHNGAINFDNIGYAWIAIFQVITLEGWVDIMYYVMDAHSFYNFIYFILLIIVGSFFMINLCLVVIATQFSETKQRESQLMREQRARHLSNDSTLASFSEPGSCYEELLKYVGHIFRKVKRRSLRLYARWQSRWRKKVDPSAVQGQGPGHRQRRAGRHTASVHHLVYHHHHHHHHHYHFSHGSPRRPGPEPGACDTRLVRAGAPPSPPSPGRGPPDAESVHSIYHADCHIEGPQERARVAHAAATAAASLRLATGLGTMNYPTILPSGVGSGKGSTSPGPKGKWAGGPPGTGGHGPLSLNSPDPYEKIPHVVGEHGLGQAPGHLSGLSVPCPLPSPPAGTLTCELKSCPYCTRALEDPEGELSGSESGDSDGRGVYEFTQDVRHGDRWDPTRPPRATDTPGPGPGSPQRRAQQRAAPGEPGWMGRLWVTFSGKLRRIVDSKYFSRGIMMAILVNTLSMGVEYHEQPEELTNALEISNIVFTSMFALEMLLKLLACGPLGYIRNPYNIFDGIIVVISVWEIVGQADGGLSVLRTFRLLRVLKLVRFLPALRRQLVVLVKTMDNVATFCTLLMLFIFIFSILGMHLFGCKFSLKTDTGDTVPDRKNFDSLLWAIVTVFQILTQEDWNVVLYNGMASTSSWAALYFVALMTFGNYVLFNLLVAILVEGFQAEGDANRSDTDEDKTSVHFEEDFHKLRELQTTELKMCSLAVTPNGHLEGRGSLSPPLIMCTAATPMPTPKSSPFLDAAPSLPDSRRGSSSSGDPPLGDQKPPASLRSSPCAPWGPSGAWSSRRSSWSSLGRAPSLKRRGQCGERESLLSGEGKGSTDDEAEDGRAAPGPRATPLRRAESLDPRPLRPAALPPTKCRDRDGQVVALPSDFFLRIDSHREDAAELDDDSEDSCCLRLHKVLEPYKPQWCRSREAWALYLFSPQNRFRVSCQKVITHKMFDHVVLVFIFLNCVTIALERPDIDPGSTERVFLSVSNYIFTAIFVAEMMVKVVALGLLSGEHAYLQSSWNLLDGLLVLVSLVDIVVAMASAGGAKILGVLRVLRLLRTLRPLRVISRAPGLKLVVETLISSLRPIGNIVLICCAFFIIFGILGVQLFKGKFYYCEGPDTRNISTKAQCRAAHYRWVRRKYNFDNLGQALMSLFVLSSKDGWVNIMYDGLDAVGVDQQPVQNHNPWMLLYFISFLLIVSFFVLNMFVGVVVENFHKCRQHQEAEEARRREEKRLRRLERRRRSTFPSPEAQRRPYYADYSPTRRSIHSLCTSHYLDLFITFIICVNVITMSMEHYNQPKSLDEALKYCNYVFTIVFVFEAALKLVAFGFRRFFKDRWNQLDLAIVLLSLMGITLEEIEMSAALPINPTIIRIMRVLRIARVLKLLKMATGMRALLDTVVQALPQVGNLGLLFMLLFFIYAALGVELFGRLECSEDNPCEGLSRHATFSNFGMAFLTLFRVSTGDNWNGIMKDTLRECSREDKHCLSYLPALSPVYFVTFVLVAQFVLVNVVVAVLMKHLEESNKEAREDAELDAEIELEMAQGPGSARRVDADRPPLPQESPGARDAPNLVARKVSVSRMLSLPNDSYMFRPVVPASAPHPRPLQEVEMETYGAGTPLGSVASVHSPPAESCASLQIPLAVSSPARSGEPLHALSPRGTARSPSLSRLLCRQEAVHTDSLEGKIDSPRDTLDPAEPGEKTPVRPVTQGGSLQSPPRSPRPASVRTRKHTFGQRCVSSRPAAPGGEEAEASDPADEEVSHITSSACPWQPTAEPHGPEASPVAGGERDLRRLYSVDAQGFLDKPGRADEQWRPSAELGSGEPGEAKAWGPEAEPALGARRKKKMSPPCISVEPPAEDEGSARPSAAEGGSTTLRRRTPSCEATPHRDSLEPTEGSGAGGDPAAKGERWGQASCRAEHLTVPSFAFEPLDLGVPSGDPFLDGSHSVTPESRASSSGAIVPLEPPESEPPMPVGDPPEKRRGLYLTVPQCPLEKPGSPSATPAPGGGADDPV
CYP2C9 act: increases human cytochrome P450 2C9 activity; recombinant CYP2C9, luciferin-H conversion, luminescence; active compounds read high; factor 1 = untreated enzyme, 0 = blocked; AID 1024; P11712; activation factor at 5 µM; 1.4% of 96,000 active;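 active means activation factor of 2 or more for CYP2C9 at a 5 µM dose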;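 further: 0 = sulfaphenazole-blocked wells and 1 = vehicle-only wells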
Pyk2 oligo antag: Pyk2 (human) oligomerization antagonism; Q14289; Q293 cells, Pyk2 FERM NanoBiT luminescence; active compounds read low; z-score (the deposit names both 25 µM and 10 µM); 0.83% of 99,000 active;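 active means Z-score of -3 or lower, scaled per plate to the spread of control and sample wells; inactive means z-score above -3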;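 further: negative z-score means lost luminescence so less FERM oligomerization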
CYP2C19 inh: inhibitors of human CYP2C19; P33261; CYP2C19 Supersomes, luciferin-H EGE luminescence, 30 min; inhibition, % at 5 µM; 21% of 96,000 active; AID 778;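 active means CYP2C19 inhibition above a set limit at 5 µM in the primary screen, cut at about 50% in these data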;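 further: plate controls were negative control wells for no effect and 2.5 mM tranylcypromine positive control for full effect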
CYP2C19 activ: increases human CYP2C19 enzyme activity; activation factor at 5 µM; P33261; 96,000 tested, under 10 active; AID 1025; recombinant CYP2C19, luciferin-H EGE luminescence; active compounds read high; 0 = fully inhibited enzyme, 1 = untreated enzyme;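 active means activation factor of at least 2 at 5 µM in the primary screen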;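 further: 0 = wells with 2.5 mM tranylcypromine and 1 = vehicle-only wells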
CYP2C9 inh: blocks human cytochrome P450 2C9; P11712; CYP2C9 Supersomes, luciferin-H conversion, luminescence; inhibition, % at 5 µM; AID 777; 20% of 96,000 active;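 active means blocking of liver enzyme CYP2C9 beyond about 50% at 5 µM, limit read from the data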
* = called active by the depositor; . = not tested or not shown.

SMILES | Cav3 T inh | CYP2C9 act | Pyk2 oligo antag | CYP2C19 inh | CYP2C19 activ | CYP2C9 inh
CCOC(=O)c1nnc(-c2ccccc2)nc1Sc1ccccc1Cl | 0.7 | 0.5 | -0.92 | 20 | 0.8 | 54*
O=C1c2ccccc2S(=O)(=O)N1CC(O)Cn1ccc2ccccc21 (centres undefined) | -0.96 | 0.3 | 0 | 97* | 0 | 71*
CN(CC(=O)Nc1nc2ccccc2s1)S(=O)(=O)c1ccccc1 | -2.7 | 0.6 | -1.2 | 52* | 0.5 | 44
CCOC(=O)N1CCC(NC(=O)CCc2c(C)nc3c(c(C)nn3C(C)(C)C)c2C)CC1 | 0.0087 | 0.2 | -1.8 | 64* | 0.4 | 82*
Cc1ccc2cc(CN(Cc3cccs3)Cc3nnnn3CC3CCCO3)c(=O)[nH]c2c1 (centres undefined) | -0.085 | 1 | 2.2 | 30 | 0.7 | 2
COc1ccc(OCCOC(=O)c2cccs2)cc1 | -2.1 | 0.3 | -0.79 | 84* | 0.2 | 73*
O=C(Nc1ccc(S(=O)(=O)N2CCOCC2)cc1)c1cccs1 | 0.21 | 0.9 | 0.26 | 15 | 0.9 | 9
O=C(CCN1C(=O)COc2ccccc21)NCCN1CCN(c2cccc(Cl)c2)CC1 | 0.17 | 1 | 0.48 | 14 | 0.9 | 2
COc1cc(NC(=O)CN2c3ccccc3CC2C)cc(OC)c1OC (centres undefined) | 0.76 | 0.2 | 0.19 | 69* | 0.3 | 81*
CN(CC(=O)NCc1cccs1)S(=O)(=O)c1cccc2cccnc12 | -0.06 | 2.4* | . | 22 | 0.8 | -138
Cc1c(C(=O)OCC2CCCO2)[nH]c2c1C(=O)CC(c1ccc(N(C)C)cc1)C2 (centres undefined) | -0.91 | 0.1 | . | 21 | 0.8 | 92*
Cc1ccc(-c2cc(C(F)F)nc(NCc3cccnc3)n2)cc1 | -4.4* | . | -3.6* | . | . | .
O=C(CSCC(=O)N1CCN(c2ccccc2)CC1)Nc1nc(-c2ccc(Cl)s2)cs1 | -5.6* | 0.4 | . | -2 | 1 | 61*
O=C1COc2ccc(C(=O)c3ccccc3C(=O)NCc3ccco3)cc2N1 | -3 | 0.9 | -0.55 | 67* | 0.3 | 10
CCCC(=O)Nc1sc(C)c(C)c1C(=O)Nc1cccc(C)c1 | -0.26 | 0.9 | 0.95 | 15 | 0.8 | 10
Cc1ccc(C(=O)c2ccccc2C(=O)O)c(O)c1 | 0.79 | 0.7 | 0.31 | -6 | 1.1 | 28
CCOC(=O)c1ccc(NC(=O)N2CCc3ccccc32)cc1 | 0.11 | 1 | 0.08 | 30 | 0.7 | 4
CN1C(=O)C2(c3ccccc31)N(C)CC(c1ccccn1)C21SC(=S)N(Cc2ccco2)C1=O (centres undefined) | -4.7* | 0.8 | -0.28 | 46 | 0.5 | 19
COc1ccc(N(CC(=O)N2CCCCC2)S(=O)(=O)c2c(C)nn(C)c2C)cc1 | 0.38 | 1 | . | 28 | 0.7 | -2
CCc1nc(N2CCCCC2C)c2oc3ccccc3c2n1 (centres undefined) | -1.4 | 0.9 | -0.77 | -12 | 1.1 | 5
CO/N=C/NC(=O)N1OC[C@@H]2COc3ccc4ccccc4c3[C@@H]21 | -2.2 | 0.9 | 0.48 | 57* | 0.4 | 9
COc1cccc(OC)c1C(=O)Nc1ccc2c3c(cccc13)CC2 | -0.68 | . | 0.24 | . | . | .
Cn1c(SCC(=O)N2c3ccccc3Sc3ccccc32)nnc1-c1ccco1 | -0.47 | 0.3 | -0.83 | 68* | 0.3 | 70*
COc1cccc(Oc2cn[nH]c2-c2ccc(OC)cc2O)c1 | -4.9* | 0 | -2.9 | 99* | 0 | 100*
N#CCCn1ncn(-c2ccccc2)c1=S | 1 | 0.8 | -0.49 | 2 | 1 | 16
SMILES | Cav3 T inh | CYP2C9 act | Pyk2 oligo antag | CYP2C19 inh | CYP2C19 activ | CYP2C9 inh
Cc1cccc2sc(NC(=O)CCNS(=O)(=O)c3cccc4nonc34)nc12 | . | 0.4 | 0.32 | 72* | 0.3 | 58*
O=C(CN1CCN(c2ccccn2)CC1)Nc1ccccc1 | 0.94 | 0.7 | -0.41 | 56* | 0.4 | 32
CC(=O)OC(c1nc2ccccc2c(=O)n1C1CC2(OC1=O)c1ccccc1N1C(=O)C(C)(C)N(O)C12)C(C)C (centres undefined) | -0.44 | . | . | . | . | .
CCNC(=O)CCn1nc(-c2ccc(Cl)cc2)c2ccccc2c1=O | 0.27 | 0.7 | 1.5 | 65* | 0.3 | 31
O=C(CCc1ccc(S(=O)(=O)NCc2ccccc2)cc1)NCc1ccc2c(c1)OCO2 | 0.057 | 0.2 | 0.61 | 56* | 0.4 | 76*
CC(C)CC(C(=O)Nc1oc(-c2ccccc2)c(-c2ccccc2)c1C#N)N1C(=O)c2ccccc2C1=O (centres undefined) | -3.4 | . | -3.7* | . | . | .
CCOC(=O)CSC1=C(C#N)C(c2ccc3c(c2)OCO3)CC(=O)N1 (centres undefined) | 1.1 | 0.9 | 0.67 | 32 | 0.7 | 6
Cc1cc(C)c(C#N)c(Oc2ccc(F)cc2)n1 | -0.36 | 0.9 | -0.49 | 13 | 0.9 | 13
COc1ccc(Cl)cc1Nc1nc(-c2sc(NC(=O)C(C)(C)C)nc2C)cs1 | -0.28 | 0.7 | . | 2 | 1 | 30
Cc1ccc(C(C(=O)NC2CCCC2)N2CCc3ccccc32)cc1 (centres undefined) | 1 | 0.9 | . | 5 | 0.9 | 13
COC(=O)c1cc2c(s1)-c1ccccc1OC2 | -0.59 | 0.9 | . | 65* | 0.4 | 6
CCOC(=O)c1c(NC(=O)CN2CCOCC2)sc2c1CCCC2=O | 1.6 | 0.5 | 0.99 | 18 | 0.8 | 51*
CCc1cccc(C)c1NC(=O)CSc1nc2ccccc2n1CC(=O)N(C)C | 0.33 | 0.9 | 0.22 | 54* | 0.5 | 8
COc1ccc(/C=N/c2oc(-c3ccccc3)cc2C#N)cc1 | -0.67 | 0.8 | 0.24 | 12 | 0.9 | 24
COc1ccc(CC(=O)OCC(=O)Nc2ccc(Cl)cn2)cc1 | -2.6 | 0.5 | 0.1 | 31 | 0.7 | 48
Cc1cccc2sc(NC(=O)C3c4ccccc4Oc4ccccc43)nc12 | -3.3* | 0.2 | -2 | 31 | 0.7 | 80*
O=C(Nc1ccccc1Cl)c1cccc(COc2cc(Cl)ccc2Cl)c1 | . | 1 | 1.4 | -2 | 1 | -4
NC(=O)C1CCN(C(=O)C2c3ccccc3C(=O)N3CCc4ccccc4C23)CC1 (centres undefined) | 0.8 | 0.8 | 1.1 | -4 | 1 | 18
COc1ccc(-c2nc(CSCC(=O)N3CCc4ccccc4C3)c(C)o2)cc1OC | -0.49 | 0.8 | . | 16 | 0.8 | 16
COc1ccc(C(C(=O)NC2CCCCC2)N(C(=O)CCCC(=O)Nc2ccccn2)c2ccc3c(c2)OCCO3)cc1 (centres undefined) | -1.7 | 0.7 | 1.8 | 41 | 0.6 | 27
CC1(C)Cc2nc(N)c(C(=O)NCCO)cc2CO1 | 0.58 | 0.8 | 0.36 | -6 | 1.1 | 16
CCn1c(SCC(=O)NCCc2ccc(Cl)cc2)nnc1-c1cccs1 | -1 | 0.2 | 0.06 | 78* | 0.2 | 81*
COc1ccc(C(c2nnnn2C2CCCC2)N2CCC(C(N)=O)CC2)c(OC)c1 (centres undefined) | . | 1 | -0.35 | 6 | 0.9 | 4
